# Results filed as inconclusive are left out. Where a call stands in place of a potency, no number is given. Calls of active or inactive are those of the source. Calls follow the shape of the dose curve; as a rule, active = well fitted curve in the direction sought with a large enough effect; inconclusive = small, poorly fitted or top-dose-only effect, or another doubt; inactive = no such curve, though single readings can be large or run the other way.
# Experiment: Confirmation Concentration-Response Assay for Inhibitors of Tau Fibril Formation, Total Fluorescence Counterscreen for Fluorescence Polarization
# Conditions: Alexa594-tau K18 total fluorescence counterscreen, interference, tau K18 with P301L mutation; series mostly up to 100 µM
# Text: NIH Molecular Libraries Probe Production Network [MLPCN] NIH Chemical Genomics Center [NCGC] MLPCN Grant: X01 MH083262-01 Assay Provider: Carlo Ballatore, University of Pennsylvania NCGC Assay Overview: The microtubule-associated protein tau is an abundant protein in the axons of neurons that stabilizes microtubules. With its ability to modulate microtubule dynamics, tau contributes directly or indirectly, to key structural and regulatory cellular functions. Particularly important is the influence tau exerts on axonal transport, which allows signaling molecules, trophic factors and other essential cellular constituents to travel along the axons. Under pathological conditions, tau becomes sequestered into insoluble aggregates called neurofibrillary tangles. This phenomenon is believed to have pathological consequences by promoting axonal transport deficits that ultimately lead to synaptic dysfunction and neuronal loss. To identify inhibitors of tau aggregation, a heparin-induced tau fibril formation assay was used that employed a recombinantly expressed fragment of tau, K18 (Q242-E372), bearing a P301L mutation (Gustke et al. 1994; Hong et al. 1998). […] Total fluorescence (555 nm excitation and 632 nm emission) was measured to identify fluorescent or absorbent compounds at this wavelength. Such compounds may be artifacts that interfere with the Alexa 594 Tau fluorescence polarization assay. Gustke, N., B. Trinczek, et al. (1994). "Domains of tau protein and interactions with microtubules." Biochemistry 33(32): 9511-22. Hong, M., V. Zhukareva, et al. (1998). "Mutation-specific functional impairments in distinct tau isoforms of hereditary FTDP-17." Science 282(5395): 1914-7. Li, W. and V. M. Lee (2006). "Characterization of two VQIXXK motifs for tau fibrillization in vitro." Biochemistry 45(51): 15692-701. von Bergen, M., S. Barghorn, et al. (2001). "Mutations of tau protein in frontotemporal dementia promote aggregation of paired helical filaments by enhancing local beta-structure." J Biol Chem 276(51): 48165-74.
# For screening, 2 uL/well human K18 P301L (15 uM unlabeled and 0.24 uM Alexa 594-labeled tau final concentrations) in reagent buffer (100 mM sodium acetate pH 7) was dispensed into black solid 1536-well plates (Grenier) using a solenoid-based dispenser. Following transfer of 23 nL compound or DMSO vehicle by a pin tool, 2 uL/well heparin (20 uM final concentration) in reagent buffer was added and the plate centrifuged 15 s at 1000 RPM. Plates were incubated 6 hr at 37 C and then 1 uL/well ThT (30 uM final concentration) was added. After a 1 hr ambient incubation, the plates were read by an Envision (Perkin Elmer) to monitor Alexa 594 FP (555 nm excitation and 632 nm emission). Keywords: NIH Roadmap, MLPCN, MLI, MLSMR, NCGC, qHTS, tau, tauopathies, Alzheimer's disease, fibril, neurodegeneration, aggregation
row,Structure (SMILES),Potency
1,Nc1c(-c2ccccc2)cc[nH]c1=O,inactive
2,CN(c1ccccc1)S(=O)(=O)c1nnc(NC(=O)C2CCCCC2)s1,inactive
3,O=C(Cc1ccccc1)Nc1sc2c(c1C(=O)Nc1ccc(Br)cc1)CCCC2,inactive
4,COc1cccc(/C=C2/SC(=S)N(CC(=O)Nc3nccs3)C2=O)c1,inactive
5,CCOC(=O)c1nn(-c2ccc(OC)cc2)c(=O)c2c(N)scc12,inactive
6,COC(=O)c1c(NC(=O)CCCOc2cccc(C)c2)sc2c1C(C(=O)OC)CC2 (stereo not given),inactive
7,CN(C)c1ccc(N2C(=O)CSC2=S)cc1,inactive
8,O=C(NCc1cccnc1)C1CCN(S(=O)(=O)c2cccs2)CC1,inactive
9,COc1ccc2c(c1)c(CC(=O)N1CCOCC1)c(C)n2C(=O)c1ccc(Cl)cc1,inactive
10,CC(C)c1ccc(NS(=O)(=O)c2ccc3[nH]cc(C(=O)NCCc4ccccc4)c(=O)c3c2)cc1,inactive
11,O=S(=O)(c1ccc(N=C2NN=C(c3cc(F)ccc3F)CS2)cc1)N1CCOCC1,inactive
12,Nc1cc(-c2ccncc2)c[nH]c1=O,inactive
13,CCOC(=O)c1c(N)sc2c1CCOC2,inactive
14,COC(=O)c1c(N)sc2c1C(C(=O)OC)CC2 (stereo not given),inactive
15,COc1ccc2[nH]c(=O)c(CNc3ccccc3OC)cc2c1,inactive
16,COc1cccc(/C=C2/SC(=S)N(CC(=O)Nc3nnc(C)s3)C2=O)c1,inactive
17,Nc1scc2c(C(=O)O)nn(-c3ccccc3)c(=O)c12,inactive
18,COc1ccc(-n2nc(C(=O)O)c3csc(N)c3c2=O)cc1,inactive
19,O=C(Nc1nc2ccc(S(=O)(=O)N3CCCC3)cc2s1)c1ccc(F)cc1,inactive
20,Cc1nc2ccccc2oc1=O,inactive
21,CCOC(=O)c1nn(-c2ccccc2)c(=O)c(C#N)c1C,inactive
22,Cn1cc(Cl)c(C(=O)Nc2cccc(Cl)c2Cl)n1,inactive
23,COc1ccc(NC(=O)Cn2cc(S(=O)(=O)N3CCN(c4ccccc4F)CC3)c3ccccc3c2=O)cc1Cl,inactive
24,Cc1sc(N)c2c(=O)n(-c3ccccc3)ncc12,inactive
25,Cc1cc2c(NC(=O)Nc3ccccc3)cccc2nn1,inactive

# — PubChem BioAssay AID1694 (National Center for Advancing Translational Sciences (NCATS), 2009)
